TDP1 cell noCPT: qHTS for Inhibitors of human tyrosyl-DNA phosphodiesterase 1 (TDP1): qHTS in cells in absence of CPT; DT40 Tdp1-/- hTDP1 cells, no CPT, ATP luminescence, 48 h; Potency, µM (highest dose often 46.2 µM), without a hit: at the top dose activity change, negative = growth inhibition, actives largely listed as inhibitors; actives 15% (n = 420,000); AID 686978, 2013; also: potency is read from the fitted curve at half-maximal effect; nearly all actives have a fitted effect of over 55% in size
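Camptothecin absent (DMSO only). Human TDP1-complemented DT40 knockout cells, 400 cells/well, 37 °C for minimum 48 hr; ATP measured via CellTiter-Glo, 30 min dark incubation, luminescence.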
12-LOX inh: ALOX12 (human) lipoxygenase inhibition. Potency, µM (top dose mostly 108 µM), inactives show top-dose activity change, negative = inhibition, hits mostly inhibitors. actives 1.1% (n = 580,000). P18054. purified 12hLO, xylenol orange hydroperoxide absorbance. AID 1671190; also: potency is read from the fitted curve at half-maximal effect
Target sequence (P18054 whole entry, looked up): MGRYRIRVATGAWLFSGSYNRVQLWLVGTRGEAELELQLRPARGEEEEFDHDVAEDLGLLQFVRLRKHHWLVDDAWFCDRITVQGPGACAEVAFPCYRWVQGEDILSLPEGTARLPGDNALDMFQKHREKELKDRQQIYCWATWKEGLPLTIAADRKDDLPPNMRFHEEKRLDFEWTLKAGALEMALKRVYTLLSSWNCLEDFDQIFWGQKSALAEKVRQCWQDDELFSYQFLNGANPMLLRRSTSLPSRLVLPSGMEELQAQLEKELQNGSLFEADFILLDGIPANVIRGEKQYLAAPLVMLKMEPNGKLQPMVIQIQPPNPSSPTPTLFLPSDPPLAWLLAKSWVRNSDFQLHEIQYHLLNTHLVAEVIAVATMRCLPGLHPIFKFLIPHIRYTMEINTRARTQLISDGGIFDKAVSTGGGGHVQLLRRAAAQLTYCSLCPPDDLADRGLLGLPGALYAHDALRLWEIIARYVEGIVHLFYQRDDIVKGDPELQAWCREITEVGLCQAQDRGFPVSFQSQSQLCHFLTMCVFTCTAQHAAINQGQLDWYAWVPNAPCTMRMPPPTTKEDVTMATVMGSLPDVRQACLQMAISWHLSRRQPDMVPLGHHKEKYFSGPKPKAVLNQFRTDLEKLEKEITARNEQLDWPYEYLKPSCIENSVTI
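Purified human 12hLO (150 nM final) in 25 mM Hepes, 0.01% Triton X-100, pH 7.0 was preincubated 15 min at room temperature with compound. Then 40 uM arachidonic acid was added, 30 min. Hydroperoxide was read by Fe-XO absorbance ratio 573/405 nm.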
TDP1 cell CPT: growth inhibition of DT40 Tdp1-/-;hTDP1 cells with camptothecin (screen for TDP1 inhibitors); chicken DT40 Tdp1-/-;hTDP1 cells + 20 nM CPT, ATP luminescence, 48 h; Potency, µM (doses to about 46.2 µM), for the others: at the top dose activity change, negative = growth inhibition, most hits filed as inhibitors; actives 12% (n = 420,000); AID 686979; also: potency is read from the fitted curve at half-maximal effect; nearly all actives have a fitted effect of over 55% in size
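Chicken DT40 Tdp1-/- cells complemented with human TDP1, 400 cells/well, exposed to compounds plus 20 nM camptothecin for at least 48 h at 37 C; viability read as ATP content by CellTiter-Glo luminescence.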
HT1080 IDH1KD tx: HT-1080 IDH1 knockdown cell toxicity (counter line); HT-1080 IDH1 knockdown viability, ATP luminescence, 48 h; Potency, µM (doses to about 46.1 µM), without a hit: at the top dose activity, negative = toxicity, usual class: cytotoxic; actives 2% (n = 360,000); AID 686971;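 also: potency is read from the fitted curve at half-maximal effect; 0% = DMSO wells and -100% = cell-free medium wells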
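Cytotoxicity counter-line: IDH1KD HT-1080, 48 h, CellTiter-Glo. Curves classed by r2, magnitude and activity.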
HT1080-NT tox: kills 2HG-producing HT-1080-NT fibrosarcoma cells | HT-1080-NT fibrosarcoma viability, CellTiter-Glo ATP luminescence, 48 h | Potency, µM (titrated, usually from 46.1 µM), for the others: at the top dose activity, negative = less viability, most hits filed as cytotoxic | actives 1.6% (n = 360,000) | AID 686970;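 also: NT is the 2HG producing partner of a matched IDH1 knockdown line; potency is read from the fitted curve at half-maximal effect; 0% = DMSO-treated cells and -100% = media-only wells without cells; nearly all actives have a fitted effect of over 55% in size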
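Read-out is CellTiter-Glo luminescence after 10 minutes at room temperature, following 48 hours' compound treatment of HT-1080-NT cells (750 cells/well, RPMI, 5% FBS, 37 degrees C).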
IL-1B inflam inh: inhibitors of inflammasome signaling (IL-1 beta secretion) | THP-1 LPS/ATP IL-1B secretion, AlphaLISA, 16 h; hits give low values | activity change, % at 57.5 µM | actives 4.7% (n = 360,000) | AID 743279; in the data active = activity change below about -50%; inconclusive = mostly about -30% to -49%
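Secreted IL-1B measured by AlphaLISA bead assay after 16 h compound exposure of THP-1 cells; compounds (final up to 57.5 uM) added 1 h before LPS (250 ng/mL) and ATP (1.25 mM) stimulation; lower signal means less secretion.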
Numbers without * were called inactive. Many of the other results were omitted from the sample, so hits are more common in it than they were. Unless noted, calls follow the shape of the dose curve; as a rule, active = well fitted curve in the direction sought with a large enough effect; inconclusive = small, poorly fitted or top-dose-only effect, or another doubt; inactive = no such curve, though single readings can be large; an effect the other way counts as inactive or inconclusive. Unless noted, % is scaled to controls: 0 for no effect and ±100 for the full control effect.

Results for COc1ccccc1C(=O)Nc1nc(C)c(C(=O)N(C)C)s1 ?
12-LOX inh: 8.1%

How did O=C(c1ccccc1)N1CCC2(CC1)N=C(c1ccc(Cl)cc1)NO2 do in these assays?
12-LOX inh: 33.1%

Results for Cn1c(=O)c2c(nc(CN3CCN(c4ccccc4)CC3)n2Cc2c(F)cccc2Cl)n(C)c1=O ?
TDP1 cell noCPT: 8.2µM*; 12-LOX inh: -0.2%; TDP1 cell CPT: 20.6µM*; HT1080 IDH1KD tx: -6.8%; HT1080-NT tox: 0.0%; IL-1B inflam inh: 32.3

Results for O=C(COC(=O)CSc1ccc2ccccc2c1)Nc1ccccc1C(F)(F)F ?
12-LOX inh: -28.7%

How did COc1cccc(C(NC(C)=O)c2nc(-c3cnn(C)c3)cs2)c1 (stereo unspecified) do in these assays?
TDP1 cell noCPT: 0.8%; 12-LOX inh: inconclusive; TDP1 cell CPT: inconclusive; HT1080 IDH1KD tx: 20.9%; HT1080-NT tox: 8.2%; IL-1B inflam inh: -1.1

Results for COc1ccccc1/C=C/C(=O)N[C@@H]1C[C@H]2CC[C@@H]1C2 ?
12-LOX inh: -8.1%

What do the screens show for `COC(=O)c1c(C)[nH]c(C(=O)/C=C/c2ccc(C)cc2)c1C`?
TDP1 cell noCPT: -2.9%; 12-LOX inh: 0.0%; TDP1 cell CPT: -15.7%; HT1080 IDH1KD tx: 2.0%; HT1080-NT tox: -1.2%; IL-1B inflam inh: 14.0

What do the screens show for `N=c1n(CC(=O)c2ccc(Br)s2)c2ccccc2n1Cc1ccccc1`?
TDP1 cell noCPT: 4.61µM*; 12-LOX inh: inconclusive; TDP1 cell CPT: 5.17µM*; HT1080 IDH1KD tx: -2.8%; HT1080-NT tox: -0.8%; IL-1B inflam inh: -103.9*

What do the screens show for `Cc1nn2c(N3CCN(CCO)CC3)c3c(nc2c1-c1ccccc1)CCCC3`?
TDP1 cell noCPT: inconclusive; 12-LOX inh: 401.2%; TDP1 cell CPT: inconclusive; HT1080 IDH1KD tx: inconclusive; HT1080-NT tox: 18.4µM*

How did O=C(Nc1ccccc1)[C@@H]1CC=C[C@@H]2CCN(Cc3ccc(Cl)c(Cl)c3)C(=O)[C@@H]21 do in these assays?
TDP1 cell noCPT: 18.4µM*; 12-LOX inh: 2.8%; TDP1 cell CPT: inconclusive; HT1080 IDH1KD tx: inconclusive; HT1080-NT tox: inconclusive; IL-1B inflam inh: inconclusive

What do the screens show for `CC(=O)NC(c1ccccc1)c1nc(-c2cnc3ccccc3c2)cs1` (stereo unspecified)?
TDP1 cell noCPT: 20.6µM*; 12-LOX inh: -16.2%; TDP1 cell CPT: 11.6µM*; HT1080 IDH1KD tx: 2.8%; HT1080-NT tox: 2.7%; IL-1B inflam inh: 0.0

How did O=C(Cn1ncn2c(cc3ccccc32)c1=O)NCc1ccc(F)cc1 do in these assays?
TDP1 cell noCPT: 4.11µM*; 12-LOX inh: -11.9%; TDP1 cell CPT: 5.8µM*

Results for Cc1[nH]c2ccccc2c1/C=N/NC(=O)c1cc(C(C)(C)C)[nH]n1 ?
TDP1 cell noCPT: -28.0%; 12-LOX inh: 362.7%; TDP1 cell CPT: 3.0%; HT1080 IDH1KD tx: -2.2%; HT1080-NT tox: -13.8%; IL-1B inflam inh: -11.0

How did CC1CN(C(=O)Cc2n[nH]c(=O)c3ccccc23)CCO1 (stereo unspecified) do in these assays?
12-LOX inh: -7.5%
